Hits are enriched below; roughly 4.2% of the tested compounds scored in any of these assays.
Integrin act MD: qHTS for Activators of Integrin-Mediated Alleviation for Muscular Dystrophy | alpha7betagal myoblasts, beta-gal FDG fluorescence, 48 h | Potency, µM (doses to about 38.3 µM), actives largely listed as activators | 0.064% of 350,000 active; further: nearly all actives have a fitted effect of over 60% in size
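alpha7betagal+/- myoblasts (passage 13, 250/well) treated 48 h at 37C with compounds at 1:260 dilution of DMSO stock. Lysed, then beta-galactosidase activity read as FDG fluorescence (ex 480/em 540) after 30 min, with pre-read for autofluorescence.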
Mito fusion act: qHTS Assay for Small Molecule Inhibitors of Mitochondrial Division or Activators of Mitochondrial Fusion | S. cerevisiae fusion-defective mutant growth rescue, CellTiterGlo 48 h | Potency, µM (top dose mostly 46.1 µM), usual class: activators | 0.23% of 320,000 active; further: nearly all actives have a fitted effect of over 45% in size
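Read-out: ATP-based luminescence (CellTiterGlo, 10 min ambient) reporting growth of fusion-defective ts yeast after 48 hours at 37C on glycerol/ethanol YPEG medium in the presence of compound.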
MCF10A rerep: A quantitative high throughput screen for small molecules that induce DNA re-replication in MCF 10a normal breast cells | MCF 10A DNA re-replication, Hoechst nuclear intensity, 48 h | Potency, µM (titrated, usually from 46.1 µM), actives largely listed as activators | 2.9% of 350,000 active | AID 624296, 2012; further: nearly all actives have a fitted effect of over 50% in size
SW480 rereplic: A quantitative high throughput screen for small molecules that induce DNA re-replication in SW480 colon adenocarcinoma cells; SW480 DNA re-replication, Hoechst DNA content imaging, 48 h; Potency, µM (doses to about 46.1 µM), usual class: activators; 1.8% of 340,000 active; further: nearly all actives have a fitted effect of over 55% in size
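Hoechst fluorescence of nuclei (405 nm excitation, 500-530 nm emission) measured by plate-scanning imager after 48 hr compound exposure at 37 C; re-replication scored as increased number of nuclei with elevated intensity.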
AT treatment: qHTS Assay for Identifying a Potential Treatment of Ataxia-Telangiectasia. F2112 A-T fibroblasts, KAP-1 phosphorylation AlphaLISA; neocarzinostatin DNA damage 30 min before lysis. Potency, µM (top dose mostly 57.5 µM), usual class: activators. 0.19% of 320,000 active; further: nearly all actives have a fitted effect of over 45% in size
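hTERT-immortalized A-T patient fibroblasts (F2112), 500 cells/well in OPTI-MEM, 1% FBS, got compounds for 60 min, then NCS for 30 min at 37C. Lysates were then assayed for phospho-KAP-1 by AlphaLISA (anti-pKAP1 donor, anti-KAP1 acceptor beads), 6 hr at 25C.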
Numbers stand for hits; i = inactive; ? = inconclusive; nt = not tested or not shown; ! = not active in a repeat; [ ] = remark or other dose. The call rests on the fitted dose curve; in most records, active means well fitted activation curve with a large enough effect; inconclusive means small, poorly fitted or top-dose-only effect; inactive means no such curve, though single readings can be large or run the other way.

SMILES	Integrin act MD	Mito fusion act	MCF10A rerep	SW480 rereplic	AT treatment
Clc1ccccc1CN1CCN(c2ccccc2)CC1	i	i	?	?	i
Cc1ccc(N2C(=O)NC(=O)C3(Cc4ccccc4N4CCCC43)C2=O)cc1 (stereo unspecified)	i	i	i	i	i
Oc1ccc(Cl)cc1Cc1ccccc1	i	nt	?	i	nt
C[C@@H]1O[C@@H](O[C@H]2C[C@@H](O)[C@]3(CO)[C@H]4[C@H](O)C[C@]5(C)[C@@H](C6COC(=O)C6)CC[C@]5(O)[C@@H]4CC[C@]3(O)C2)[C@H](O)[C@H](O)[C@H]1O (stereo partly specified)	nt	i	?	5.17µM	i
COC(=O)C1=C(c2ccc(F)cc2OCc2ccccc2)C[C@@H]2CC[C@H]1N2C(=O)NCc1cccc(C(F)(F)F)c1	i	i	3.26µM	i	i
COc1ccc(Cn2c(N)c(C(=O)NCc3ccco3)c3nc4ccccc4nc32)cc1	i	i	10µM	2.31µM	i
N#CC1=C(N)Oc2c(c(=O)oc3ccccc23)C1c1ccncc1 (stereo unspecified)	i	i	i	i	i
COC(=O)C1=C(c2ccc(F)cc2OCc2ccccc2)C[C@@H]2CC[C@H]1N2C(=O)NCCN1CCOCC1	i	i	0.581µM	?	i
O=C(/C=C/c1ccc2c(c1)OCO2)c1c(O)n(CCc2ccccc2)c(=O)[nH]c1=O	i	i	11.6µM	?	i
CC(=O)[C@H]1CC[C@H]2[C@@H]3CCC4=CC(=O)CC[C@]4(C)[C@H]3CC[C@]12C	nt	18.4µM!	i	i	i
COc1cc(/C=C/C(=O)c2c(O)n(CCc3ccccc3)c(=O)[nH]c2=O)ccc1O	i	i	?	?	i
CC(=O)N1CCCc2cc(S(=O)(=O)N3CCCC(C(=O)Nc4cccc(F)c4)C3)ccc21 (stereo unspecified)	i	i	i	i	i
CC(=O)c1c(O)n(-c2cccc(Cl)c2)c(=O)[nH]c1=O (tested in a mixture with another compound)	i	i	i	i[9.22 µM]	i
C=C1C(=O)O[C@@H]2C[C@@H](C)[C@@H]3C=CC(=O)[C@@]3(C)[C@@H](O)[C@H]12	nt	i	0.92µM	?	i
O=C(Oc1ccccc1)N(c1ccccc1)c1ccccc1	i	i	i	i	?
O=c1[nH]c(=O)n(Cc2ccccc2Cl)c(O)c1/C=C1/C=CC=N1	i	i	6.51µM	14.6µM	i
O=C(NCc1cccnc1)C(Cl)(Cl)Cl	i	i	i	i	i
NC(Cc1ccc(Oc2cc(I)c(O)c(I)c2)c(I)c1)C(=O)O (stereo unspecified)	nt	nt	i	i	nt
CC(C)(O)[C@@H]1C2OC(=O)[C@@H]1[C@]1(O)C[C@H]3O[C@]34C(=O)O[C@H]2[C@]14C (tested in a mixture with another compound)	nt	i	nt	nt	nt
Cc1cc([C@@H]2CCCN2C)on1	nt	i	nt	nt	nt
O=C(NN=Cc1ccc(N(CCCl)CCCl)cc1Cl)c1cccnc1	i	nt	i	?	nt
O=C1[C@H]2[C@@H](C3CC3)N3C(=O)CN(CC4CC4)C(=O)[C@@]3(Cc3ccccc3)[C@H]2C(=O)N1c1ccccc1	i	nt	i	i	i
CCN1C(=O)C(=C2C=C(C)N(Cc3ccco3)C(C)=C2)C(=O)N(CC)C1=S	?	i	13µM	?	i
CC[C@@]1(O)C(=O)OCc2c1cc1n(c2=O)Cc2cc3ccccc3nc2-1	nt	13µM!	nt	nt	i
O=C(NN=Cc1ccc(N(CCCl)CCCl)cc1)c1cc(=O)[nH]c(=O)[nH]1	i	nt	?	7.31µM	nt
SMILES	Integrin act MD	Mito fusion act	MCF10A rerep	SW480 rereplic	AT treatment
CN1CCN(c2ncnc3nc[nH]c23)CC1	i	i	0.259µM	i	i
Oc1c(Br)cc(Br)cc1Oc1ccc(Br)cc1Br	nt	i	5.8µM	i	?
COc1cccc(N2CCN(C(=O)C3CCCN(S(=O)(=O)c4ccc5c(c4)oc(=O)n5C)C3)CC2)c1 (stereo unspecified)	i	?	i	i	i
Nc1c(C(=O)NCc2ccco2)c2nc3ccccc3nc2n1Cc1ccccc1	i	i	?	20.6µM	i
O=C(Nc1ccc(Cl)cc1)Nc1nccs1	i	i	7.31µM	5.8µM	i
Cn1c(CCCC(=O)O)nc2cc(N(CCCl)CCCl)ccc21	nt	nt	?	i	nt
CCOC(=O)c1c(N)n(Cc2ccco2)c2nc3ccccc3nc12	i	i	i[0.0737 µM]	i	i
CC(C)C(=O)Nc1ccc(C(=O)NCc2cccnc2)cc1	i	i	i	0.517µM	i
COC(=O)C1=C(c2ccc(F)cc2OCc2ccccc2)C[C@@H]2CC[C@H]1N2C(=O)NCCc1ccc(F)cc1	i	?	?	i	i
COc1cc2c(cc1O)C[C@H]1NCCc3cc4c(c-2c31)OCO4	i	i	18.4µM	?	i
Cc1ccc2c(c1)C1CN(C)CCC1N2C(=O)c1ccccc1NS(=O)(=O)c1cccc(C(F)(F)F)c1 (stereo unspecified)	i	i	?	i	i
CCCCOP(=O)(c1ccc(N(C)C)cc1)C(Nc1ccccc1)c1ccccc1 (stereo unspecified)	i	i	20.6µM	?	i
O=c1[nH]cc(F)c(=O)[nH]1	nt	2.91µM!	?	i	i
CCOC(=O)C(NC(=O)C(Cc1ccc(N(CCCl)CCCl)cc1)NC(C)=O)C(C)C (stereo unspecified)	i	3.98µM	i	i	i
CCC1(O)C(=O)OCc2c1cc1n(c2=O)Cc2cc3cc(O)ccc3nc2-1 (stereo unspecified)	i	nt	?	?	nt
CC(C)n1c(O)c(C2c3cc(Cl)ccc3Oc3[nH]c(=O)n(C(C)C)c(=O)c32)c(=O)[nH]c1=O (stereo unspecified)	i	i	2.06µM	?	i
COc1ccc(-c2nn(-c3ccccc3)cc2C(=O)N2c3ccc(C)cc3C3CN(C)CCC32)cc1 (stereo unspecified)	i	i	?	i	i
Nc1c(C(=O)NCc2ccco2)c2nc3ccccc3nc2n1Cc1ccc(F)cc1	i	i	3.66µM	?	?
C[C@H]1CC[C@@]2(C)[C@@H](CC[C@@H]3[C@@H]2CC[C@]2(C)[C@@H](O)CC[C@@H]32)C1	i	12.6µM	?	i	i
O=C(O)C(F)(F)S(=O)(=O)O	i	3.16µM	i	i	i
Cc1cccc(OC(=O)n2c(=S)oc3cc(Cl)ccc32)c1	i	?	?	i	i
C[C@@H]1CN([C@@H](C)CO)C(=O)c2c(c3ccccc3n2C)-c2ccccc2CO[C@H]1CN(C)C(=O)[C@H](C)c1ccccc1	i	nt	nt	nt	nt

Screening data from PubChem BioAssay.
